The results in this text go back to article PMC7862700, “An all-to-all approach to the identification of sequence-specific readers for epigenetic DNA modifications on cytosine”.

Experiment in all cases: DAPPL (digital affinity profiling via proximity ligation, sequencing); 10 mM Tris-HCl pH 7.5, 50 mM NaCl, 1 mM DTT, 4% glycerol, room temperature, 30 min; GST-TFs on glutathione beads, 16-mer random dsDNA library, 0.1% formaldehyde crosslink after washing; high values mean tight binding
One experiment addresses T1, FLI1 (Homo sapiens, UniProt Q01543 1-452).
T1 sequence: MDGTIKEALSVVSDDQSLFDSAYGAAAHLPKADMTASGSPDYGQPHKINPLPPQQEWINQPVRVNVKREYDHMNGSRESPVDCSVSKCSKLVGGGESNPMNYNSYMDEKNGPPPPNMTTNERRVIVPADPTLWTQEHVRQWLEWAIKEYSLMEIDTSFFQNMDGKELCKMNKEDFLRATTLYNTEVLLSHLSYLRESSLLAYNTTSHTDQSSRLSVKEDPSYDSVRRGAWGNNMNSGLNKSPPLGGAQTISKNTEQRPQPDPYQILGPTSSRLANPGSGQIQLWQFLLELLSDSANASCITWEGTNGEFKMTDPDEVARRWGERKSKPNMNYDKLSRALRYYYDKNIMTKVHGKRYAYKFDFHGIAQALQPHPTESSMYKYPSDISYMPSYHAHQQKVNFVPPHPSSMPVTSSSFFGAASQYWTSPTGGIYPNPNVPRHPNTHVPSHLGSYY
To be noted: protein: recombinant; tags: N-terminal GST; dsDNA, one strand shown. Put shortly:
(§1)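 Human transcription factors were made in yeast as GST fusions, captured on glutathione beads and barcoded with DNA. With a tag-only sample included, the pool was incubated with 200 nmole of a random double-stranded 16-mer DNA library in Tris/NaCl/DTT/glycerol buffer at room temperature for 30 min, then crosslinked with 0.1% formaldehyde after washing, ligated by proximity, amplified and sequenced. For binding signal, each hexamer's read frequency for a factor is divided by its frequency for the tag-only sample.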

Another experiment addresses T2, ELK1 (Homo sapiens, UniProt P19419 1-428).
T2 sequence: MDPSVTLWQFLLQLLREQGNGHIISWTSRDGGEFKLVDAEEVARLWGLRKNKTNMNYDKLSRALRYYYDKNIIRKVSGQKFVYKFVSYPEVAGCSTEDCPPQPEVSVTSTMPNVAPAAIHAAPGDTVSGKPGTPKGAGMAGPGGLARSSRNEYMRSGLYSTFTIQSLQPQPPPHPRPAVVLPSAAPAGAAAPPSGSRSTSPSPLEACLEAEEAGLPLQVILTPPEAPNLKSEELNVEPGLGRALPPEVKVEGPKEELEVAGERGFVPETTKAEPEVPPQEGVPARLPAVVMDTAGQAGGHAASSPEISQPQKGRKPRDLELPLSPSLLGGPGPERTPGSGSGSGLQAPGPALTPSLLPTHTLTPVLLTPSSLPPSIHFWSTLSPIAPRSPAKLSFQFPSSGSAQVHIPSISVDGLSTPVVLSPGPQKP
As to conditions: protein: recombinant; tags: N-terminal GST; dsDNA, one strand shown. Put shortly:
as §1

For a further experiment, the target named is T3, GABPA (Homo sapiens, UniProt Q06546 1-454).
T3 sequence: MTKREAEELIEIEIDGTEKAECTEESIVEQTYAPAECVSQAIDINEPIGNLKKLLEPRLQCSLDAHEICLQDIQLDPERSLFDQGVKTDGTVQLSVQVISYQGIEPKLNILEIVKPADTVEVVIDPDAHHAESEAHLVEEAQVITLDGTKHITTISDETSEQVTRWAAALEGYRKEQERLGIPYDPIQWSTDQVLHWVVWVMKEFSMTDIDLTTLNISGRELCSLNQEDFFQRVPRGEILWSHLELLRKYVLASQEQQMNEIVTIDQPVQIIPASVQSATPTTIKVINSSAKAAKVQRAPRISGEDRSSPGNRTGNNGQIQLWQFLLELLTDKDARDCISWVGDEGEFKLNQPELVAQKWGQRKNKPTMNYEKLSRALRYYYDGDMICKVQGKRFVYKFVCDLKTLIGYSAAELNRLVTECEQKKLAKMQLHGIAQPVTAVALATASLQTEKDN
As to conditions: protein: recombinant; tags: N-terminal GST; dsDNA, one strand shown. Put shortly:
as §1

For the next experiment, the target named is T4, ERG (Homo sapiens, UniProt P11308 1-479).
T4 sequence: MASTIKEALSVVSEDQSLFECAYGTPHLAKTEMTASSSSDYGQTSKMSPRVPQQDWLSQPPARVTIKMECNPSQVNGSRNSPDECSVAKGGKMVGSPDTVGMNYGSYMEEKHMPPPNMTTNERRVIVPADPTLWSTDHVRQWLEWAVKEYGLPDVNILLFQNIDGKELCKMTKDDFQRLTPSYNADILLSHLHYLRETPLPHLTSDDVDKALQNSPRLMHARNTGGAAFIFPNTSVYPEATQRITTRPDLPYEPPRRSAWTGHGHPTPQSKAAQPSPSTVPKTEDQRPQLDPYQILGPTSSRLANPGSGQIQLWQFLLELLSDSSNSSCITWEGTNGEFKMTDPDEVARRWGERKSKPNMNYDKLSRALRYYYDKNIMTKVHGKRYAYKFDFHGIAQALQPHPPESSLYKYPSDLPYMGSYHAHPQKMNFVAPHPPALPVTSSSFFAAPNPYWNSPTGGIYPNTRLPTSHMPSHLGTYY
As to conditions: protein: recombinant; tags: N-terminal GST; dsDNA, one strand shown. Put shortly:
as §1

The target in the next experiment is ELF1 (Homo sapiens, UniProt P32519 1-619). As to conditions: protein: recombinant; tags: N-terminal GST; dsDNA, one strand shown. Put shortly:
as §1

The target of a further experiment is T5, EHF (Homo sapiens, UniProt Q9NZC4 1-300).
T5 sequence: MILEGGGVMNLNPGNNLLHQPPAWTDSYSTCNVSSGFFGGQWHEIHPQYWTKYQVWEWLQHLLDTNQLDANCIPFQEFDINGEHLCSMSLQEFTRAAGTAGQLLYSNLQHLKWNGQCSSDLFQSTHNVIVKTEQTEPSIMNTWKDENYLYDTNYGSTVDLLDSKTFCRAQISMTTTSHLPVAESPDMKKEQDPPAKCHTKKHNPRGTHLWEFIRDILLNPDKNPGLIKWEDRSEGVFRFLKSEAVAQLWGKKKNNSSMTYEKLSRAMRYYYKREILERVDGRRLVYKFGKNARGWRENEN
As to conditions: protein: recombinant; tags: N-terminal GST; dsDNA, one strand shown. A digest of the protocol: as §1

Another experiment has as its target SPI1 (Homo sapiens, UniProt P17947 1-270). As to conditions: protein: recombinant; tags: N-terminal GST; dsDNA, one strand shown. Put shortly:
as §1

Another experiment has as its target SPIB (Homo sapiens, UniProt Q01892 1-262). To be noted: protein: recombinant; tags: N-terminal GST; dsDNA, one strand shown. A digest of the protocol: as §1
The target in another experiment is T6, ELK3 (Homo sapiens, UniProt P41970 1-407).
T6 sequence: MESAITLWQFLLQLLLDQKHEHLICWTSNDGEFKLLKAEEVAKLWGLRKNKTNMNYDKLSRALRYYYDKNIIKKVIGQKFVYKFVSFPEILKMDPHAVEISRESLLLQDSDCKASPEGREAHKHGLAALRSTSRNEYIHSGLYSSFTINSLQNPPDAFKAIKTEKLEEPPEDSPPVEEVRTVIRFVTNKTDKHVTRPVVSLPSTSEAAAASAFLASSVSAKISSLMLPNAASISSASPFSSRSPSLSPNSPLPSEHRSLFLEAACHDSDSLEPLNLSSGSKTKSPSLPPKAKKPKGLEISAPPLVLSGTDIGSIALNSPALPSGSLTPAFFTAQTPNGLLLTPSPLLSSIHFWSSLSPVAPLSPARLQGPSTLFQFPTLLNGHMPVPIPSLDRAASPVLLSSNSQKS
To be noted: protein: recombinant; tags: N-terminal GST; dsDNA, one strand shown. Put shortly: as §1

The target of another experiment is T7, FEV (Homo sapiens, UniProt Q99581 1-238).
T7 sequence: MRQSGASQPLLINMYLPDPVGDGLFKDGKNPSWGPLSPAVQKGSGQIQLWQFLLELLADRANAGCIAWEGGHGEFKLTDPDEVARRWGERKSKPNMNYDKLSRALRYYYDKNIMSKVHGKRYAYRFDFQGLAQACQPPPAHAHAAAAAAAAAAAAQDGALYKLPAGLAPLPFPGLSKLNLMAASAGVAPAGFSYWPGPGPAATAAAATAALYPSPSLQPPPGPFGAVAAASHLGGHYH
As to conditions: protein: recombinant; tags: N-terminal GST; dsDNA, one strand shown. Put shortly:
as §1

In a further experiment the target is ETV5 (Homo sapiens, UniProt P41161 1-510). As to conditions: protein: recombinant; tags: N-terminal GST; dsDNA, one strand shown. Put shortly:
as §1

For another experiment, the target named is HSF1 (Homo sapiens, UniProt Q00613 1-529). To be noted: protein: recombinant; tags: N-terminal GST; chain copies: 3; dsDNA, one strand shown. A digest of the protocol:
as §1

A further experiment deals with T8, SPIC (Homo sapiens, UniProt Q8N5J4 1-248).
T8 sequence: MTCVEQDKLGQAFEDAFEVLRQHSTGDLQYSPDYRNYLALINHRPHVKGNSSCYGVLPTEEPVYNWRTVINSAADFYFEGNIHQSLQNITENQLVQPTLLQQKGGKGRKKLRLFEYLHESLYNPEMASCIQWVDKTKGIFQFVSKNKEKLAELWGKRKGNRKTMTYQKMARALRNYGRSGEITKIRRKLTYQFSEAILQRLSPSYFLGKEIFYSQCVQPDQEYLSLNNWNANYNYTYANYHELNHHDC
To be noted: protein: recombinant; tags: N-terminal GST; dsDNA, one strand shown. A digest of the protocol:
as §1

A further experiment concerns the target ELF4 (Homo sapiens, UniProt Q99607 1-663). To be noted: protein: recombinant; tags: N-terminal GST; dsDNA, one strand shown. A digest of the protocol: as §1
A further experiment deals with T9, ELK4 (Homo sapiens, UniProt P28324-2 1-405).
T9 sequence: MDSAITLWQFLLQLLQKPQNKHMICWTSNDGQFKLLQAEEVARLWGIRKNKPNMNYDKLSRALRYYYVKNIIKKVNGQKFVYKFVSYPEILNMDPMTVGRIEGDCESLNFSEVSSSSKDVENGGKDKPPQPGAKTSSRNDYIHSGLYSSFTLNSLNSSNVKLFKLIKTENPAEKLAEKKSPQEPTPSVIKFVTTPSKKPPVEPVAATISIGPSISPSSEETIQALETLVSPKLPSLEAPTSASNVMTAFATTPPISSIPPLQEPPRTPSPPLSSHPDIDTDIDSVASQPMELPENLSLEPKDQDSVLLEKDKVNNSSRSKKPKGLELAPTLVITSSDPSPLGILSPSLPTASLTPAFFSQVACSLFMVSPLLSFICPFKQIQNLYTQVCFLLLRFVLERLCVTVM
To be noted: protein: recombinant; tags: N-terminal GST; dsDNA, one strand shown. Put shortly: as §1

Another experiment concerns the target T10, ETV2 (Homo sapiens, UniProt O00321 1-342).
T10 sequence: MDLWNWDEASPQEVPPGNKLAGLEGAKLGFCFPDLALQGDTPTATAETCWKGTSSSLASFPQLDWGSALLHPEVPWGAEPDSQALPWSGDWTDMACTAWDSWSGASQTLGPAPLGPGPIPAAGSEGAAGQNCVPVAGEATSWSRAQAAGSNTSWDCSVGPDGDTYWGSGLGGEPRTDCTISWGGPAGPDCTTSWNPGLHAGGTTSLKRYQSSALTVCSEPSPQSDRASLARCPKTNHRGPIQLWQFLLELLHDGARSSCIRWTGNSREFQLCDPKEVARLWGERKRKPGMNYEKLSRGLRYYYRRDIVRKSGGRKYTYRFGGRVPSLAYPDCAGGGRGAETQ
As to conditions: protein: recombinant; tags: N-terminal GST; dsDNA, one strand shown. Put shortly:
as §1

A further experiment deals with T11, ELF3 (Homo sapiens, UniProt P78545 1-371).
T11 sequence: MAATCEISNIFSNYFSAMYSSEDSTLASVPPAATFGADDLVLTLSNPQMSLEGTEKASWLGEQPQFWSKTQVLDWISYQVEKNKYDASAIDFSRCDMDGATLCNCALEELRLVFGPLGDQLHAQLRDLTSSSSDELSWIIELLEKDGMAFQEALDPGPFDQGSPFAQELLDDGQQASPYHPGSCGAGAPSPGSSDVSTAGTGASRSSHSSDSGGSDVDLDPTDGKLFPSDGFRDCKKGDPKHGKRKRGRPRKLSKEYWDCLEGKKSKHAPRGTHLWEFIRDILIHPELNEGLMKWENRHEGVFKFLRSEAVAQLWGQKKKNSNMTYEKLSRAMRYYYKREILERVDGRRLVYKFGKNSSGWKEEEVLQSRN
As to conditions: protein: recombinant; tags: N-terminal GST; dsDNA, one strand shown. A digest of the protocol: as §1

Another experiment concerns the target CRX (Homo sapiens, UniProt O43186 1-299). To be noted: protein: recombinant; tags: N-terminal GST; dsDNA, one strand shown. A digest of the protocol:
as §1

For the next experiment, the target named is ETV1 (Homo sapiens, UniProt P50549 1-477). As to conditions: protein: recombinant; tags: N-terminal GST; dsDNA, one strand shown. Put shortly:
as §1

Chain of HSF1 (Q00613 whole entry): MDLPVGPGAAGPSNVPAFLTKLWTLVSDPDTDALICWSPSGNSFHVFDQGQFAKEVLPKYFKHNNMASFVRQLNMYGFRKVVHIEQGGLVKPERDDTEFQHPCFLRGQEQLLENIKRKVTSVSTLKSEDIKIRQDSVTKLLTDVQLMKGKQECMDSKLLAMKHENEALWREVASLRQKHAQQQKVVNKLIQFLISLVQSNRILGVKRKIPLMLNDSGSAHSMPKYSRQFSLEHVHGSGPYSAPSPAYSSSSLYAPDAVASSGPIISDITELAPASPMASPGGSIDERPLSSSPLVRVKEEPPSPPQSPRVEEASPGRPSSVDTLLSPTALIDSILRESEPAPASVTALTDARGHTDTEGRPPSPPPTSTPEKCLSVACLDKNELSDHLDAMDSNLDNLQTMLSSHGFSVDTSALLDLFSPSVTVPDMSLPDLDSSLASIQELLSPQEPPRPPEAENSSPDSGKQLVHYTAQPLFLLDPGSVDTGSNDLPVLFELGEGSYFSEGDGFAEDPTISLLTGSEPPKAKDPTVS
Chain of CRX (O43186 whole entry): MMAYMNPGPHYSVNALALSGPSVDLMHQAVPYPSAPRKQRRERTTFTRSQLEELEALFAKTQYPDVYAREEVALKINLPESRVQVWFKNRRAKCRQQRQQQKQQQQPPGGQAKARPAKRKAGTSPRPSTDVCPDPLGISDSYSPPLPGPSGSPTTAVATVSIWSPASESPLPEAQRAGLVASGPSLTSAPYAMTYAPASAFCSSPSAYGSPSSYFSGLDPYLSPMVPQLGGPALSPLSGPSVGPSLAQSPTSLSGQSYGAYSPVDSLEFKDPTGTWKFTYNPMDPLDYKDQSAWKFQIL
Chain of ELF1 (P32519 whole entry): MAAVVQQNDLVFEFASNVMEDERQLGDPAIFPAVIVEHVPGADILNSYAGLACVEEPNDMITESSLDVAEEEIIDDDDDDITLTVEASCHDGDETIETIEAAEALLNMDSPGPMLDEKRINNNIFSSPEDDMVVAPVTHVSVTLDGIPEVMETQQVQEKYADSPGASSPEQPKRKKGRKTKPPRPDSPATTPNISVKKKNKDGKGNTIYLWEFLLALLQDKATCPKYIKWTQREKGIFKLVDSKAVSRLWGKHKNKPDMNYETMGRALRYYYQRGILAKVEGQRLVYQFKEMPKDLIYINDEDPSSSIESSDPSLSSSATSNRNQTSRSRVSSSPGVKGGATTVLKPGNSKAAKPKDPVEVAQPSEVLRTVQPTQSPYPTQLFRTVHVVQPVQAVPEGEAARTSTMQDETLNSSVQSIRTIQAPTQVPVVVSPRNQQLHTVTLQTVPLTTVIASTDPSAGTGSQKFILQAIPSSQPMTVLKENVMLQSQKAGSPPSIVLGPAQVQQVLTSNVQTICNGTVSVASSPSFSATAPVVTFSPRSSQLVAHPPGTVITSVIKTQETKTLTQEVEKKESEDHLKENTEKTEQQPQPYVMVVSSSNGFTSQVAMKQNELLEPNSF
Chain of SPIB (Q01892 whole entry): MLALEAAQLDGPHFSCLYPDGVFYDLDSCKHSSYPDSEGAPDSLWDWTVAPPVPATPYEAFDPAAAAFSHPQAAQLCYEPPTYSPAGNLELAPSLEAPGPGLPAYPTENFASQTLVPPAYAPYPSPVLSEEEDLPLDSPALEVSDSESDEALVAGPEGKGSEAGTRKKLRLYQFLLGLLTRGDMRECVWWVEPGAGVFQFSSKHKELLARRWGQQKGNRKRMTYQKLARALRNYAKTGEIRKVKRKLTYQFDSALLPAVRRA
Chain of ELF4 (Q99607 whole entry): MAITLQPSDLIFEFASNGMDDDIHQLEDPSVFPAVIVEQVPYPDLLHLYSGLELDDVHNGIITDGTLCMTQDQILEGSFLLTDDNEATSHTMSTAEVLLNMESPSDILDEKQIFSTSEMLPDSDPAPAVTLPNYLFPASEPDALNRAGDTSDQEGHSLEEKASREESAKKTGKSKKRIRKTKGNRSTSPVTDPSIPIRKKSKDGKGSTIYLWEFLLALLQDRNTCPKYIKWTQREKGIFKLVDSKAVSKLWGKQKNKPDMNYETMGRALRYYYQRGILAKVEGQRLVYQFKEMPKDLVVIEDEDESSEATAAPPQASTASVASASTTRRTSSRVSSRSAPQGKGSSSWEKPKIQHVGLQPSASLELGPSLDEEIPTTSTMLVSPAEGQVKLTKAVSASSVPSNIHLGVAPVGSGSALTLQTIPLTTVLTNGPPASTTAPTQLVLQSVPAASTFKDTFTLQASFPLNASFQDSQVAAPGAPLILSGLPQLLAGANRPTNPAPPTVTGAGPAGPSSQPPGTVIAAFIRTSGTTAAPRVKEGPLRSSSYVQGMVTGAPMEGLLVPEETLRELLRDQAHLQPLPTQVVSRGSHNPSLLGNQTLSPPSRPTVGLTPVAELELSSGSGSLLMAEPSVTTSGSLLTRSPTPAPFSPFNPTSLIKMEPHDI
Chain of ETV1 (P50549 whole entry): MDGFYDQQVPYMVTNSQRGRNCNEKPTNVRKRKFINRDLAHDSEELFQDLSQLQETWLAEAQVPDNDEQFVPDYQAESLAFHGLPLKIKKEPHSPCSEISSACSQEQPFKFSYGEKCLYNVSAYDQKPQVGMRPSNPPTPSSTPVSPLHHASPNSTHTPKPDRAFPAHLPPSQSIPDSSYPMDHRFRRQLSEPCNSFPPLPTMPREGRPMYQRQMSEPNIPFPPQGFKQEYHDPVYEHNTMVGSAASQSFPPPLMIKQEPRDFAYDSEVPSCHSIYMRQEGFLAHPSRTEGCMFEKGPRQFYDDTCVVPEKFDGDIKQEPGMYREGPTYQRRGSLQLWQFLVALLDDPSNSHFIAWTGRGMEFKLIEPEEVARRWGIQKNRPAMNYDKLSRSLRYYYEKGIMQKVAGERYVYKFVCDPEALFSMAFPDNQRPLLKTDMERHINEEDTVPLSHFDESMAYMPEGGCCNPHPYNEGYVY
Chain of ETV5 (P41161 whole entry): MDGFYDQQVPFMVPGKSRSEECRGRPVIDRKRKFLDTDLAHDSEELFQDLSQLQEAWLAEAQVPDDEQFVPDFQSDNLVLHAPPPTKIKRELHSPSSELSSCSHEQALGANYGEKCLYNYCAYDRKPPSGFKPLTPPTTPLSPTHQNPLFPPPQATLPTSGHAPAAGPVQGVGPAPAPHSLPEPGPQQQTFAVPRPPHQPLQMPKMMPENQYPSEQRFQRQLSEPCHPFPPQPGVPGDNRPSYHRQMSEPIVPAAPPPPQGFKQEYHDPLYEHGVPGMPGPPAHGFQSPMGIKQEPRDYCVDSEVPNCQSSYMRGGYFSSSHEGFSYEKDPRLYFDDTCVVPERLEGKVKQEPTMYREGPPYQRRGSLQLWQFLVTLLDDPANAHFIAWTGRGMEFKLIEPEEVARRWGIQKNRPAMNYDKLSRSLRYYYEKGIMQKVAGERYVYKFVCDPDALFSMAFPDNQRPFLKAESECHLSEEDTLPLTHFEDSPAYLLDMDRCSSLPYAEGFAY

Consider CGAAGC, for which the binding signal with FLI1 is 1.39 fold enrichment (6-mer frequency, TF over GST control); with ELK1, 1.36 fold enrichment (6-mer frequency, TF over GST control); with GABPA, 1.36 fold enrichment (6-mer frequency, TF over GST control); in the experiment with ERG it was 1.23 fold enrichment (6-mer frequency, TF over GST control); with ELF1 it was 1.34 fold enrichment (6-mer frequency, TF over GST control); with EHF, 1.26 fold enrichment (6-mer frequency, TF over GST control). Also, the binding signal with SPI1 was 1.2 fold enrichment (6-mer frequency, TF over GST control); with SPIB it was 1.22 fold enrichment (6-mer frequency, TF over GST control); in the experiment with ELK3, 1.49 fold enrichment (6-mer frequency, TF over GST control); with FEV it was 1.23 fold enrichment (6-mer frequency, TF over GST control); with ETV5, 1.31 fold enrichment (6-mer frequency, TF over GST control); with HSF1, 1.64 fold enrichment (6-mer frequency, TF over GST control). Moreover, the binding signal with SPIC was 1.46 fold enrichment (6-mer frequency, TF over GST control); with ELF4, 1.44 fold enrichment (6-mer frequency, TF over GST control); with ELK4 it was 1.48 fold enrichment (6-mer frequency, TF over GST control); with ETV2, 1.3 fold enrichment (6-mer frequency, TF over GST control); in the experiment with ELF3 it was 1.23 fold enrichment (6-mer frequency, TF over GST control); in the experiment with CRX, 1.19 fold enrichment (6-mer frequency, TF over GST control). Besides, the binding signal with ETV1 is 1.29 fold enrichment (6-mer frequency, TF over GST control).
